High-throughput results deposited in PubChem by National Center for Advancing Translational Sciences (NCATS).
ClpP mod = qHTS Assay for Activators of ClpP. ATP-dependent Clp protease proteolytic subunit (Bacillus subtilis (strain 168)), P80244. purified B. subtilis ClpP, FRET peptide cleavage, 20 min. actives 1.9% (n = 340,000). Potency, µM (top dose mostly 57.5 µM). AID 651965, 2013; active = well fitted falling curve with a large enough effect; inconclusive = small, poorly fitted or top-dose-only effect; inactive = no such curve, though single readings can be large or run the other way; also: the source files actives as falling curves though it sought activators and does not explain the sign; nearly all actives have a fitted effect of over 65% in size
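FRET quenching reversal measured ClpP activation: 10 microg/mL B. subtilis ClpP at pH 8 with the FRET-FV decapeptide, read at 430 nm after 320 nm excitation. The 20-min minus 0-min signal was scaled between DMSO/no-enzyme wells and ADEP (5.8 microM final).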
DT40 TDP1 CPT = DT40-hTDP1 cell growth loss with CPT. chicken DT40 Tdp1-/-;hTDP1 cells + 20 nM CPT, ATP luminescence, 48 h. Potency, µM (titrated, usually from 46.2 µM), actives largely listed as inhibitors. actives 12% (n = 420,000). AID 686979; also: nearly all actives have a fitted effect of over 55% in size
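Chicken DT40 Tdp1-/- cells complemented with human TDP1, 400 cells/well, exposed to compounds plus 20 nM camptothecin for at least 48 h at 37 C; viability read as ATP content by CellTiter-Glo luminescence.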
TDP1 cell noCPT = qHTS for Inhibitors of human tyrosyl-DNA phosphodiesterase 1 (TDP1): qHTS in cells in absence of CPT | Potency, µM (titrated, usually from 46.2 µM), usual class: inhibitors | DT40 Tdp1-/- hTDP1 cells, no CPT, ATP luminescence, 48 h | actives 15% (n = 420,000); also: nearly all actives have a fitted effect of over 55% in size
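Growth of hTDP1-complemented DT40 Tdp1-knockout cells is measured by ATP luminescence after at least 48 hr compound exposure at 37 °C, with DMSO substituting for the 20 nM CPT used in the parallel screen.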
TDP1 inh = TDP1 (human) enzyme inhibition; Potency, µM (highest dose often 130 µM), most hits filed as inhibitors; recombinant TDP1, AlphaScreen DNA substrate cleavage; actives 0.28% (n = 350,000); Q9NUW8; also: nearly all actives have a fitted effect of over 40% in size
Target sequence (Q9NUW8 whole entry, looked up): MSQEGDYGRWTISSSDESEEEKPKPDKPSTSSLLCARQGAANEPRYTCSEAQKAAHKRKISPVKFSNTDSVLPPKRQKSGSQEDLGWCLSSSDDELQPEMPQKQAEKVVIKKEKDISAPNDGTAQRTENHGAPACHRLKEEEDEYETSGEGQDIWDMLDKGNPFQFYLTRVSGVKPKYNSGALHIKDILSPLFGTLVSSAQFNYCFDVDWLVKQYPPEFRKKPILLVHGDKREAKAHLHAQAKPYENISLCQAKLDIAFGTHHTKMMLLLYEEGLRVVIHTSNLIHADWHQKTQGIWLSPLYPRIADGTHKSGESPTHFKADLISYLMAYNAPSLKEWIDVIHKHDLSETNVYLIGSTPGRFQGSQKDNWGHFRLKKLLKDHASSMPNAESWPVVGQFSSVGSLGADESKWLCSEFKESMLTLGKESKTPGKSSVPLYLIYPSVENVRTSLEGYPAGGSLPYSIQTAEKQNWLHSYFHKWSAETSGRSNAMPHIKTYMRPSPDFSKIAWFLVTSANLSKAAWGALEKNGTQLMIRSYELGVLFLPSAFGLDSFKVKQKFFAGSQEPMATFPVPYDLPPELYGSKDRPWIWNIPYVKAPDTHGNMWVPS
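AlphaScreen read-out: signal falls as enzyme removes the 3' tyrosine-FITC from a 5'-biotinylated DNA oligo (15 nM, 5 min, RT). Enzyme was E. coli-made recombinant Tdp1 at 1 nM, exposed to compound for 15 min beforehand; beads 10 ug/ml, 10 min.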
Large screens that a line does not name were inactive; ! = not active in a repeat. Hits are enriched below; roughly 17% of the tested compounds scored in any of these assays. Unless noted, calls follow the shape of the dose curve; as a rule, active = well fitted curve in the direction sought with a large enough effect; inconclusive = small, poorly fitted or top-dose-only effect, or another doubt; inactive = no such curve, though single readings can be large; an effect the other way counts as inactive or inconclusive.

O=C(C=C=Nc1ccccc1)C(=O)N=C=Cc1ccccc1	DT40 TDP1 CPT 1.8µM, TDP1 cell noCPT 4.6µM (no result: ClpP mod)
COc1cc2[nH]c(=O)n(CCCCCC(=O)NCCCN3CCCC3=O)c(=O)c2cc1OC	ClpP mod 28µM
COc1ccc(CNC(=O)CCc2c(C)nn(-c3ccc(N4CCCCC4)nn3)c2C)c(OC)c1	DT40 TDP1 CPT inconclusive, TDP1 cell noCPT inconclusive
CCOc1ccc(-c2ncncc2-c2ccc(OC)c(OC)c2)c(O)c1	DT40 TDP1 CPT inconclusive (no result: TDP1 inh)
CC(C)c1nc(SCC(=O)N2CCCc3ccccc32)c2c(=O)n(C)c(=O)n(C)c2n1	DT40 TDP1 CPT 7.31µM, TDP1 cell noCPT 6.51µM
COc1cc(/C=C/c2ccc3ccccc3n2)cc(OC)c1OC	DT40 TDP1 CPT 0.16µM, TDP1 cell noCPT 0.071µM (no result: TDP1 inh)
O=C(C#Cc1ccccc1)Nc1ccc(F)cc1	DT40 TDP1 CPT inconclusive, TDP1 cell noCPT 12µM (no result: ClpP mod, TDP1 inh)
CCCCNC(=O)Cn1c(=O)n(C)c2ccccc21	none
Cc1ccc(NC(=O)c2c(NC(=O)c3ccccc3Cl)sc3c2CCC3)cc1	DT40 TDP1 CPT inconclusive, TDP1 cell noCPT inconclusive
O=C(Nc1ccc(Br)cc1)c1cc(-c2ccncc2)nc2ccccc12	DT40 TDP1 CPT inconclusive, TDP1 cell noCPT 16.4µM (no result: ClpP mod)
CCOC(=O)c1c(NC(C)=O)c2c3c(sc2n1Cc1cc(C)ccc1C)CCCC3	DT40 TDP1 CPT 5.8µM, TDP1 cell noCPT inconclusive
COc1ccccc1NC(=O)NCCN1CCN(c2cccc(Cl)c2)CC1	DT40 TDP1 CPT inconclusive, TDP1 cell noCPT 23µM!
COc1ccc(S(=O)(=O)NCCc2csc3nc(-c4ccc(OC)c(OC)c4)nn23)cc1C	DT40 TDP1 CPT inconclusive, TDP1 cell noCPT 16µM
O=C(Cc1c(O)c2ccccc2[nH]c1=O)NC1CCCCCCC1	ClpP mod 32µM
CC(=NNC(N)=S)c1ccc2cc3c(cc2c1)OCO3	DT40 TDP1 CPT 23µM, TDP1 cell noCPT 10µM (no result: TDP1 inh)
CCCCNC(=S)N1CCN(c2nc3ccccc3s2)CC1	DT40 TDP1 CPT inconclusive, TDP1 cell noCPT inconclusive
CN(C)CCCNc1nc2cc(-c3ccsc3)sc2c(=O)n1C	DT40 TDP1 CPT inconclusive, TDP1 cell noCPT inconclusive (no result: TDP1 inh)
Cc1cccc(C)c1-n1ncc(C(=O)N2CCN(c3ccccc3)CC2)c1C1CCN(C(=O)OC(C)(C)C)CC1	DT40 TDP1 CPT inconclusive, TDP1 cell noCPT inconclusive
Cn1nc(C(C)(C)C)cc1C(=O)N1CCCCC1c1cc(C(=O)Nc2ccc3c(c2)OCO3)no1 (stereo not given)	DT40 TDP1 CPT 18µM, TDP1 cell noCPT 4.6µM (no result: TDP1 inh)
O=C(NCc1ccccc1)c1c[nH]c2ccccc2c1=O	TDP1 cell noCPT inconclusive
CC[C@]12c3[nH]c4ccc(Cl)cc4c3CCN1C(=O)[C@@H](CC(=O)NCCc1ccccn1)C[C@@H]2C(=O)N1CCN(C(=O)C2CC2)CC1	DT40 TDP1 CPT inconclusive, TDP1 cell noCPT inconclusive
CCc1ccc(NC(=O)NCC2CCN(c3ccc(OC)cc3)C2)cc1 (stereo not given)	DT40 TDP1 CPT 9.2µM
COC(=O)c1cc2oc3ccccc3c2n1Cc1nc(-c2cccc(Cl)c2)oc1C	none
O=C(Nc1cccc(C(F)(F)F)c1)N1CCC(CN2CCCCCC2)CC1	DT40 TDP1 CPT inconclusive, TDP1 cell noCPT inconclusive
CN1CCC(C2(O)c3ccccc3CSc3sccc32)CC1 (stereo not given)	none
COc1ccc(CC(=O)Nc2sc3c(c2C(=O)Nc2c(C)cccc2C)CCCCC3)cc1	none (no result: DT40 TDP1 CPT, TDP1 cell noCPT)
O=C(CN1CCN(C(=O)C2CCCO2)CC1)Nc1ccc(Cl)cc1 (stereo not given)	none
Cc1cc(/C=N/NC(=O)C(O)(c2ccccc2)c2ccccc2)c(C)n1-c1ccccc1	DT40 TDP1 CPT inconclusive, TDP1 cell noCPT inconclusive
COc1ccc(Cl)cc1-c1noc([C@@H]2O[C@H](CO)[C@@H](O)[C@H]2O)n1	DT40 TDP1 CPT inconclusive, TDP1 cell noCPT inconclusive (no result: TDP1 inh)
Cc1ccc(-n2c(C)cc(C(=O)COC(=O)c3ccc[nH]c3=O)c2C)cc1	TDP1 cell noCPT inconclusive
COc1cccc(-c2nc3n(n2)C(c2cccs2)C(C(=O)Nc2cccnc2)=C(C)N3)c1 (stereo not given)	DT40 TDP1 CPT 14.6µM, TDP1 cell noCPT inconclusive
COC(=O)c1cc2nc(-c3ccccc3)cc(C)n2n1	ClpP mod inconclusive
CC(=O)/C(=N/Nc1cccc(C)c1)N1CCOCC1	DT40 TDP1 CPT 6.5µM, TDP1 cell noCPT inconclusive
CSc1ncc(Cl)c(C(=O)Nc2ccc(S(=O)(=O)Nc3nccc(C)n3)cc2)n1	DT40 TDP1 CPT inconclusive, TDP1 cell noCPT 10µM
Cc1ccccc1Cn1c(=N)n(CC(=O)c2ccco2)c2ccccc21	DT40 TDP1 CPT 23.1µM, TDP1 cell noCPT 16.4µM
Cc1cc(C(C)(C)C)cc(C)c1Cn1c2[n+](c3ccc(C(F)(F)F)cc31)CCCCC2	DT40 TDP1 CPT 2.1µM, TDP1 cell noCPT 1.8µM (no result: ClpP mod)
Cc1nn(C(C)C(=O)NC2CCC(C)CC2)c(=O)c2cc3sccc3n12 (stereo not given)	DT40 TDP1 CPT 14.6µM, TDP1 cell noCPT inconclusive
c1ccc(-c2ccccc2OCCCCn2ccnc2)cc1	DT40 TDP1 CPT 23µM, TDP1 cell noCPT 26µM
CCSC1(SCC)N=C(N)C2(C#N)C(c3ccccc3)NC(C)=C(C)C12C#N (stereo not given)	none
CCCCNC(=O)CN1C(=O)c2c(c3ccccc3n2C)C1c1ccc(OC)cc1 (stereo not given)	ClpP mod 31.6µM, DT40 TDP1 CPT inconclusive, TDP1 cell noCPT inconclusive
N#C/C(=C/c1ccc(Oc2ccc([N+](=O)[O-])cn2)cc1)C(=O)N1CCOCC1	DT40 TDP1 CPT inconclusive
C=C1C(=O)OC2C1CCC(C)C1C=CC(=O)C12C (stereo not given)	DT40 TDP1 CPT 3.26µM, TDP1 cell noCPT 2.91µM (no result: TDP1 inh)
C[C@H](CO)N1C[C@H](C)[C@@H](CN(C)C(=O)Nc2ccccc2)Oc2cc(Br)ccc2S1(=O)=O	TDP1 cell noCPT inconclusive (no result: TDP1 inh)
COC(=O)[C@@H]1C[C@@]2(O)[C@@H](O)[C@@H](O)[C@@H](O)C[C@H]2N1Cc1ccc(C(C)(C)C)cc1	none (no result: ClpP mod, DT40 TDP1 CPT, TDP1 cell noCPT)
C[C@@H]1CN([C@@H](C)CO)C(=O)c2cc(/C=C/c3ccccc3)cnc2O[C@@H]1CN(C)S(=O)(=O)c1ccc(F)cc1	none (no result: TDP1 inh)
Cc1ccccc1-c1cnc2c(c1)C(=O)N([C@@H](C)CO)C[C@@H](C)[C@H](CN(C)Cc1ccccc1F)O2	DT40 TDP1 CPT inconclusive, TDP1 cell noCPT 16µM (no result: TDP1 inh)
C[C@@H]1CN([C@H](C)CO)C(=O)CCCn2nncc2CO[C@H]1CN(C)S(=O)(=O)c1ccccc1F	none (no result: TDP1 inh)
CC1(c2ccccc2Cl)NC(=O)N(CC(=O)NCc2ccc3c(c2)OCO3)C1=O (stereo not given)	none (no result: ClpP mod)
CC1(C)CC(=O)C2=C(C1)OC(N)=C(C#N)C21C(=O)N(CN2CCOCC2)c2ccccc21 (stereo not given)	none
Cc1ccc2c(c1)N(C(=O)N1CCC(C(=O)NCc3cccs3)CC1)CC(C)O2 (stereo not given)	DT40 TDP1 CPT inconclusive, TDP1 cell noCPT 18µM
